Laboratory results published in ChEMBL document CHEMBL3433997, “St. Jude Leishmania screening dataset” (2016).

Columns and labels:
Assay type in all cases: functional
[1] = target: Solute carrier family 2, facilitated glucose transporter member 1 (Homo sapiens) (UniProt P11166); assay: ST_JUDE_LEISH: Cytotoxicity at 2uM final concentration against transgenic Leishmania Mexicana promastigotes LmGLUT1 that are glucose transport deficient and complemented with the human glucose transporter GLUT1. Activity is measured by DNA content using SYBR green in vitro
[2] = target: Hexose transporter 1 (Plasmodium falciparum) (UniProt O97467); assay: ST_JUDE_LEISH: Cytotoxicity at 2uM final concentration against transgenic Leishmania Mexicana promastigotes LmPfHT that are glucose transport deficient and complemented with the Plasmodium falciparum hexose transporter. Activity is measured by DNA content using SYBR green in vitro
[3] = target: Glucose transporter (Leishmania mexicana) (UniProt O61059); assay: ST_JUDE_LEISH: Cytotoxicity at 2uM final concentration against transgenic Leishmania Mexicana promastigotes LmGT2 that are glucose transport deficient and complemented with the L. Mexicana glucose transporter 2. Activity is measured by DNA content using SYBR green in vitro

Chain of Solute carrier family 2, facilitated glucose transporter member 1 (Homo sapiens) (P11166 whole entry): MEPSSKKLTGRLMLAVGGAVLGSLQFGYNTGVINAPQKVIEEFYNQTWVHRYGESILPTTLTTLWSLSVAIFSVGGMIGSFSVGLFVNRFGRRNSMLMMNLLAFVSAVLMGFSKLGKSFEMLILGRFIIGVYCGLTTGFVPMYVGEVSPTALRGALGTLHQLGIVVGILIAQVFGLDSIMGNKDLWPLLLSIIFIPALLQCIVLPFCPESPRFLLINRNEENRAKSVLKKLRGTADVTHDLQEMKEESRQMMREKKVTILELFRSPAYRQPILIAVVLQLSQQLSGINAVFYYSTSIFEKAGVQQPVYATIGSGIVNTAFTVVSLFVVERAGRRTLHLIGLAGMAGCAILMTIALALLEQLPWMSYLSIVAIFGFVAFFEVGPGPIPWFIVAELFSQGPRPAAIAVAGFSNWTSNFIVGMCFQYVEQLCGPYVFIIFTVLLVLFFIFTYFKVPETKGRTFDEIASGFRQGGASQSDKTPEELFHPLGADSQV

CC(C)(C)Oc1ccc(CC2NC3(C(=O)N(Cc4ccc(C(C)(C)C)cc4)c4ccccc43)C3C(=O)N(c4ccc(Br)cc4)C(=O)C23)cc1 (stereo not given)
inhibition [1]: -1.37% | inhibition [2]: 3% | inhibition [3]: 0.37%

NC1=NC(c2ccccc2)(c2ccccc2)C(=O)N1Cc1ccc(-c2cccnc2)cc1
inhibition [1]: 2.71% | inhibition [2]: 1.53% | inhibition [3]: 0.52%

CS(=O)(=O)c1ccc(CNCc2cccc(-c3ccc(-c4nc5cc(C(F)(F)F)ccc5[nH]4)cc3)c2)cc1
inhibition [1]: 5.51% | inhibition [2]: 5.08% | inhibition [3]: 3.3%

CC(=O)Nc1cccc(CN(Cc2ccc(-c3ccc(CNCc4cccnc4)cn3)cc2)C(=O)Cc2cccnc2)c1
inhibition [1]: 14.6% | inhibition [2]: 10.7% | inhibition [3]: 14%

C1=CN(Cc2ccccc2)C=CC1=C1C=Nc2ccccc21
inhibition [1]: 12.1% | inhibition [2]: 10.4% | inhibition [3]: 8.71%

COCCN1CCC(CN(C)CC(C)(C)c2nc(-c3ccc(Cl)c(O)c3)c(-c3ccncc3)[nH]2)CC1
inhibition [1]: 2.73% | inhibition [2]: 5.16% | inhibition [3]: 0.55%

Cc1cc(C2CCN(CCCCNC(=O)c3ccc(-c4ccc(C(F)(F)F)cc4)cc3)CC2)c(C)cc1OCCOC1CCCCO1 (stereo not given)
inhibition [1]: 1.45% | inhibition [2]: -0.6% | inhibition [3]: 2.21%

Cc1nc(C)c(-c2ccc(C(=O)c3ccccc3)cc2)c(O)c1Br
inhibition [1]: 5.44% | inhibition [2]: 5.49% | inhibition [3]: 5.35%

Cc1cccc2nc(-c3cccc(-c4cccc(NC(=O)CN5CCN(C)CC5)c4)c3)[nH]c12
inhibition [1]: 8.23% | inhibition [2]: 7.52% | inhibition [3]: 6.83%

Cc1cccc2nc(-c3cccc(-c4cccc(NC(=O)CNC(=O)c5ccc(O)cc5)c4)c3)[nH]c12
inhibition [1]: 0.25% | inhibition [2]: -0.56% | inhibition [3]: -0.5%

Cc1cc(CN2CCC(N3CC(c4ccccc4)(c4ccccc4)OC3=O)C2)ccc1O (stereo not given)
inhibition [1]: 4.14% | inhibition [2]: 3.7% | inhibition [3]: 8.06%

Cc1cc(=NN=Cc2ccccc2F)c2cc(C(F)(F)F)ccc2[nH]1
inhibition [1]: 1.67% | inhibition [2]: 3.04% | inhibition [3]: 0.5%

CN(C)Cc1cccc(-c2ccc(NC(=O)c3ccc4c(=O)n(C5CCCCC5)cnc4c3)cc2)c1
inhibition [1]: 76% | inhibition [2]: 80.4% | inhibition [3]: 79.8%

CN(C)c1ccc(-c2csc(C(=O)NCC3CCN(Cc4cccc(C(F)(F)F)c4)C3)c2)cc1 (stereo not given)
inhibition [1]: 7.22% | inhibition [2]: 6.1% | inhibition [3]: 9.26%

Fc1cccc(Nc2nc(NCc3ccc4ccsc4c3)nc(Nc3cccc(F)c3)n2)c1
inhibition [1]: 19.2% | inhibition [2]: 18% | inhibition [3]: 10.6%

O=C(/C=C/c1ccc([N+](=O)[O-])cc1)N1CCC(NS(=O)(=O)c2ccc(Br)cc2)CC1
inhibition [1]: -0.08% | inhibition [2]: 1.13% | inhibition [3]: 1.17%

O=C(Nc1cccc(C(F)(F)F)c1)Nc1nc2ccc([N+](=O)[O-])cc2s1
inhibition [1]: 4.59% | inhibition [2]: 4.44% | inhibition [3]: 0.91%

CC(C)[C@H](NC(=O)c1ccc(O)c(-c2ccc(Cl)c(Cl)c2)c1)C(=O)NCCN1CCCCC1
inhibition [1]: -0.08% | inhibition [2]: 1.9% | inhibition [3]: -1.44%

CCN(CC)CCNC(=O)c1ccc(NC(=O)c2oc3c(Cl)cccc3c2C)cc1
inhibition [1]: 12.1% | inhibition [2]: 8.3% | inhibition [3]: 7.44%

O=C(NCCNc1ccnc(Nc2ccc(F)cc2)n1)Nc1ccccc1F
inhibition [1]: 2.71% | inhibition [2]: 1.86% | inhibition [3]: -2.84%

COc1ccc2nccc([C@@H](O)CN3CCC(NC(=O)C(c4cc5ccccc5o4)N4CCN(C(c5ccccc5)c5ccccc5)CC4)CC3)c2c1 (stereo not given in full)
inhibition [1]: 3.01% | inhibition [2]: 1.55% | inhibition [3]: 1.41%

CC(C)(C)SCC(O)Cn1c2ccc(Br)cc2c2cc(Br)ccc21 (stereo not given)
inhibition [1]: 2.07% | inhibition [2]: 0.65% | inhibition [3]: -0.28%

COc1cc(CCON2C(N)=NC(N)=NC2(C)C)cc(OC)c1OC
inhibition [1]: 2.34% | inhibition [2]: 0.73% | inhibition [3]: 1.04%

CCc1cc(Cc2cnc(N)nc2N)cc(CC)c1OC
inhibition [1]: 2.48% | inhibition [2]: 0.46% | inhibition [3]: -1.28%

Cc1cccc(N2CCN(C3CCC(NC(=O)c4cc5ccccc5[nH]4)CC3)CC2)c1C (stereo not given)
inhibition [1]: 2.31% | inhibition [2]: 1.82% | inhibition [3]: 1.43%

Cc1[nH]c(C)c(-c2ccc(Nc3ccc(C(F)(F)F)cn3)cc2)c(=O)c1Br
inhibition [1]: 2.7% | inhibition [2]: 5.96% | inhibition [3]: 3.17%

CC1CC1C(=O)NC1CCN(CC2(c3ccccc3)CCCCC2)CC1 (stereo not given)
inhibition [1]: 0.87% | inhibition [2]: 1.18% | inhibition [3]: -0.67%

CCNc1cc(C(=O)N[C@@H](Cc2ccoc2)[C@H](O)CNC(C)CCCC(C)C)cc(N2CCCCS2(=O)=O)c1 (stereo not given in full)
inhibition [1]: 1.42% | inhibition [2]: 0.7% | inhibition [3]: 0.83%

CC(C)NCc1ccc(-c2cccc(NC(=O)c3ccc(F)cc3)c2)cc1
inhibition [1]: 6.57% | inhibition [2]: 9.15% | inhibition [3]: 6.89%

CCN(CC)CCN(Cc1ccc(-c2ccc(C(F)(F)F)cc2)cc1)C(=O)Cn1c(CCc2ccc(F)c(F)c2)nc(=O)c2ccccc21
inhibition [1]: 1.89% | inhibition [2]: 0.22% | inhibition [3]: 1.08%

O=C(Nc1ccc(Cn2ncc(N3CCNCC3)c(Cl)c2=O)cc1)Nc1ccc(-c2ccccc2)cc1
inhibition [1]: 4.36% | inhibition [2]: 2.78% | inhibition [3]: -0.78%

CN1CCCN(c2ccnc3cc4c(cc23)N(C(=O)c2ccc(Cl)c(Cl)c2)CC4)CC1
inhibition [1]: 0.8% | inhibition [2]: 1.89% | inhibition [3]: 1.54%

Cc1nn(-c2ccccc2)nc1C(=O)NC1CCN(CCNC(=O)c2ccc(Cl)c(Cl)c2)CC1
inhibition [1]: 0.92% | inhibition [2]: 2.53% | inhibition [3]: 1.85%

COCCNCc1ncsc1-c1ccc2c(Nc3ccc(Oc4ccccc4)cc3)ccnc2c1
inhibition [1]: 0.02% | inhibition [2]: 1.15% | inhibition [3]: 2.26%

O=C(Nc1ccc(S(=O)(=O)NCCCN2CCOCC2)cc1)c1cc(-c2ccccc2)[nH]n1
inhibition [1]: 1.2% | inhibition [2]: 1.66% | inhibition [3]: 5.52%

CC(=O)Nc1nc(C(=O)Nc2cccc(-c3ccc(-c4nc5cccc(C)c5[nH]4)cc3)c2)cs1
inhibition [1]: 8.06% | inhibition [2]: 7.51% | inhibition [3]: 6.75%

Oc1cc(NCc2ccccc2NCc2ccc(Cl)c(Cl)c2)nc2ccccc12
inhibition [1]: 2.41% | inhibition [2]: 3.68% | inhibition [3]: 3.11%

CO/C(=C\C=C\c1cc2cc(Cl)c(Cl)cc2[nH]1)C(=O)NCCCN1CCC(c2ccccc2)CC1
inhibition [1]: 2.73% | inhibition [2]: 5.04% | inhibition [3]: 1.33%

COc1cccc(NC(=O)NC2CCN(CCCCCNC(=O)/C=C/c3ccc(Cl)c(Cl)c3)CC2)c1
inhibition [1]: 0.13% | inhibition [2]: 0.47% | inhibition [3]: 3.52%

CC(Sc1nnc(-c2cccs2)[nH]1)C(=O)c1c[nH]c2ccccc12 (stereo not given)
inhibition [1]: 0.9% | inhibition [2]: 1.35% | inhibition [3]: 0.63%

Cc1cc(=O)c(-c2ccc(OCc3ccc(OC(F)(F)F)cc3)cc2)c(C)[nH]1
inhibition [1]: 7.02% | inhibition [2]: 4.41% | inhibition [3]: 2.08%

CC1(C)[C@H]2CC[C@@H](CNc3nc(NCC(=O)Nc4ccc5ccccc5c4)nc(N4CCC(N5CCCC5)CC4)n3)[C@@H]1C2
inhibition [1]: 0.95% | inhibition [2]: 2.52% | inhibition [3]: 2.89%

O=C(Cc1ccc([N+](=O)[O-])cc1)N1CCc2cc3nccc(N4CCN5CCC[C@@H]5C4)c3cc21
inhibition [1]: 1.21% | inhibition [2]: 0.39% | inhibition [3]: 2.97%

O=C1Nc2cccc3c2C1(CCCCN1CCC(c2c[nH]c4cc(C(F)(F)F)ccc24)CC1)CCC3 (stereo not given)
inhibition [1]: 3.89% | inhibition [2]: 1.75% | inhibition [3]: 0.54%

CCN(CC)CCNC(=O)c1ccc(NC(=O)c2cn(-c3ccccc3)nc2-c2cccs2)cc1
inhibition [1]: 5.46% | inhibition [2]: 4.01% | inhibition [3]: 6.19%

Cc1cccc2nc(-c3cccc(-c4cccc(NC(=O)C(C)CN5CCN(C)CC5)c4)c3)[nH]c12 (stereo not given)
inhibition [1]: 1.94% | inhibition [2]: 1.44% | inhibition [3]: 5.8%

c1ccc(-c2cc(NCc3cccc4ccccc34)c3[nH]ncc3n2)cc1
inhibition [1]: 5.11% | inhibition [2]: 5.96% | inhibition [3]: 6.54%

COc1ccc2nccc(N3CCC(CCNCc4ccc5c(n4)NC(=O)CS5)CC3)c2c1
inhibition [1]: 6.54% | inhibition [2]: 9.44% | inhibition [3]: 2.78%

COc1ccccc1CCNc1nc(C)cc(N[C@@H](Cc2ccccc2)C(=O)NCCc2ccccc2)n1
inhibition [1]: 7.15% | inhibition [2]: 7.61% | inhibition [3]: 2.86%

CC(=NNC(=N)N)c1ccc2ccc3ccccc3c2c1
inhibition [1]: 0.27% | inhibition [2]: 1.38% | inhibition [3]: 0.74%
